Screening results as filed in PubChem.
L3MBTL1 block: L3MBTL1 (human) inhibition; Potency, µM (doses to about 57.1 µM), usual class: inhibitors; AID 485360; AlphaScreen L3MBTL1–H3K9me1 peptide binding; actives 0.66% (n = 230,000); further: nearly all actives have a fitted effect of over 60% in size
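L3MBTL1 (50 nM) pre-complexed 30 min with biotinylated H3(1-15)K9me1 peptide (75 nM), then compounds added for 30 min at room temperature; AlphaScreen streptavidin donor/nickel chelate acceptor beads (10 ug/mL final) read after 30 min dark incubation.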
Pol beta inh: blocks human DNA polymerase beta activity; P06746; Pol beta primer extension/strand displacement, fluorescence kinetic; Potency, µM (titrated, usually from 114 µM), most hits filed as inhibitors; actives 1.3% (n = 340,000); AID 485314
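Pol beta (10 nM) and compounds were preincubated 15 min at room temperature, then 50 nM substrate (final) started primer extension/strand displacement. Reads were taken at 0 and 10 min; concentration-response data were fitted to a four-parameter Hill equation.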
POLI inh: inhibitors of human DNA polymerase iota. Q9UNA4. actives 1% (n = 390,000). Potency, µM (highest dose often 115 µM), usual class: inhibitors. Pol iota fluorescent replication assay, 10 min
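Fluorescent replication assay read twice, at 0 min and 10 min after adding 50 nM (final) substrate. Enzyme (10 nM) and compounds were first incubated 15 min at room temperature; enzyme-free buffer wells were negative controls.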
Pol kappa inh-1: DNA polymerase kappa (human) inhibition | AID 588579 | actives 0.53% (n = 400,000) | purified Pol kappa, fluorescent DNA synthesis assay, 10 min | Q9UBT6 | Potency, µM (highest dose often 107 µM), most hits filed as inhibitors
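Pol kappa 10 nM + cpd, 15 min RT; start w/ substrate 50 nM final; fluorescence kinetic read, 0 and 10 min. Neg ctrl: buffer, no enzyme.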
WRN helicase inh: blocks human WRN helicase | Q14191 | WRN helicase unwinding, fluorescent forked duplex, kinetic | Potency, µM (titrated, usually from 114 µM), hits mostly inhibitors | actives 0.46% (n = 360,000); further: nearly all actives have a fitted effect of over 55% in size
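WRN at 20 nM final preincubated with compound 15 min at room temperature; reaction started with 100 nM fluorophore/quencher forked duplex oligonucleotide and 2 mM ATP final. Unwinding followed kinetically by red fluorescence (ex 525, em 598 nm).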
Pol eta inh-1: blocks human DNA polymerase eta activity | Q9Y253 | recombinant Pol eta, fluorescent DNA replication assay | Potency, µM (titrated, usually from 114 µM), actives largely listed as inhibitors | actives 1.2% (n = 390,000) | AID 588591
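Pol eta (10 nM) was preincubated with compounds for 15 min at room temperature, after which fluorescent replication substrate (50 nM final) was added to start the reaction. Fluorescence was read kinetically at 0 and 10 min.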
Pol iota confirm: Human Pol iota inhibitor confirmatory assay. shares compounds with Pol kappa inh-1. Pol iota primer extension, TAMRA/BHQ fluorescence. Potency, µM, hits mostly inhibitors. actives 77% (n = 1,500)
GALK inh confirm: confirmation of human galactokinase (GALK) inhibitors; shares compounds with Pol eta inh-1; purified GALK, Kinase-Glo ATP depletion luminescence; actives 70% (n = 150); AID 2015; Potency, µM (titrated, usually from 115 µM), most hits filed as inhibitors
GALK redox cs: counter-screen for GALK inhibitors: redox cycling H2O2 generation; shares compounds with Pol eta inh-1; Phenol red-HRP H2O2 redox cycling, absorbance 600 nm; Potency, µM (doses to about 115 µM), usual class: inhibitors; actives 40% (n = 150)
HEK293 viability: counter-screen for GALK inhibitors: HEK293 cell cytotoxicity; shares compounds with Pol eta inh-1; HEK-293 viability, ATP luminescence (CellTiter-Glo), 24/48 h; Potency, µM (top dose mostly 46.1 µM), actives largely listed as inhibitors; actives 10% (n = 170); AID 2547
Pol kappa inh-2: Pol kappa (human) inhibition, cherry-pick confirmation; shares compounds with Pol eta inh-1; purified Pol-kappa, fluorescent strand-displacement substrate; Potency, µM, most hits filed as inhibitors; actives 76% (n = 920)
Pol eta inh-2: Pol eta (human) inhibition, cherry-pick confirmation. shares compounds with Pol eta inh-1. Pol eta primer extension, TAMRA/BHQ fluorescence, 10 min. Potency, µM, usual class: inhibitors. actives 64% (n = 2,600). AID 720502
Numbers stand for hits; 0 = inactive; ? = inconclusive; - = no result shown; [ ] = another dose, or the depositor's remark. Most compounds without a hit are left out; they make up all but 2.5% or so of the library. The call rests on the fitted dose curve; in most records, active means well fitted curve in the direction sought with a large enough effect; inconclusive means small, poorly fitted or top-dose-only effect, or another doubt; inactive means no such curve, though single readings can be large; an effect the other way counts as inactive or inconclusive.

SMILES	L3MBTL1 block	Pol beta inh	POLI inh	Pol kappa inh-1	WRN helicase inh	Pol eta inh-1	Pol iota confirm	Pol kappa inh-2	Pol eta inh-2	others
Oc1cccc(CN2CCN(c3ncc(Cc4ccccc4)cn3)CC2)c1	-	-	-	-	0	-	-	-	-
COc1ccc(-c2ccc(SCC(=O)NCc3ccco3)nn2)cc1OC	0	0	0	?	0	?	-	-	-
COc1cc(/C=C/C=C2/CC/C(=C/C=C/c3ccc(O)c(OC)c3)C2=O)ccc1O	-	-	3.5µM	14µM	40µM	5µM	21	-	15
Cc1cc2nc3c(=O)[nH]c(=O)[nH]c3nc2c([N+](=O)[O-])c1N	?	35.5µM	?	28.2µM	50.1µM	3.55µM	23.8	16.8	21.3
Cc1ccc(C(=O)OCC(=O)Nc2ccccc2)cc1NC(=O)c1ccco1	0	0	0	0	0	0	-	-	-
COC(=O)c1ccc(COc2ccccc2/C=C/C(=O)c2ccc(OCC(=O)O)cc2)cc1	-	50µM	?	0	?	22µM	47	-	48
O=S(=O)(O)c1cc(Cl)cc(N=Nc2ccc(O)cc2O)c1O	-	-	0	0	50µM	13µM	12	6.7	43
N#Cc1c(-c2ccccc2)nc(SCC(=O)N2c3ccccc3Sc3ccccc32)[nH]c1=O	0	25µM	?	0	?	40µM	84	-	?	GALK inh confirm=30µM;GALK redox cs=0;HEK293 viability=0
Cc1nn(C2CCS(=O)(=O)C2)c(C)c1C=O (stereo not drawn)	0	0	0	0	?	0	-	-	-
COC1=C(Br)C(=O)c2nc(C)ccc2C1=O	-	-	-	-	50µM	14µM	27	19	30
CCCCNC(=O)c1ccc2c(c1)NC(=O)C(CS(=O)(=O)Cc1ccc(C)cc1)N2 (stereo not drawn)	-	0	0	0	-	0	-	-	-
COc1cc(/C=N/NC(=O)C2=NNC(=O)C2C)ccc1O (stereo not drawn)	-	0	0	0	0	0	-	-	-
CCc1nnc(NC(=O)CSc2sc3c(O)cc(=O)[nH]c3c2C#N)s1	-	0.56µM	1.8µM	8.9µM	13µM	3.5µM	42	17	30
COC1=C(N)C(=O)c2nc(C)ccc2C1=O	-	-	18µM	?	0	8.9µM	24	19	30
Cc1[nH]n(-c2ccccc2)c(=O)c1C(C[N+](=O)[O-])c1ccc(Cl)cc1 (stereo not drawn)	0	0	0	0	0	0	-	-	-
Cc1cc(/C=C2\SC(=S)NC2=O)c(C)[nH]1	0	22.4µM	20µM	79.4µM	0[11.6 µM]	20µM	?	-	75.7
Cc1cc(C)cc(N(C(C)C(=O)N2CCOCC2)S(C)(=O)=O)c1 (stereo not drawn)	0	0	0	0	0	0	-	-	-
COc1ccc(S(=O)(=O)N2CCN(C(=O)/C=C/c3ccco3)CC2)cc1	0	-	22µM	?	0[11.6 µM]	50µM	67	67	76
